# Laboratory results from the supplement of paper PMC8728848.
# About 410 targets per protein were measured; listed, in parts, are those with the strongest signals and a random draw of the rest.
# B1: LlpA (Arthrobacter sp) (protein)
# chain: MGSSHHHHHHSSGLVPRGSHMTLHPETALRPGAAATSPNSRYRLLYQTDGNLVLYGPDGPLWDSGTNGHGAGACIMQADGNLVLYGPNDEYVWDTETDNNPGSRLVIQDDGNAVIYRPDGSPLWATETCQPPGSADSHVLQSGSTLTPTHGIRSANGLYGLLYQTDGNLVFYGPDGPLWDSGTNGRGAGACIMQPDGNLVLYGPHDEYVWDTETDNNPGSRLVIQDDGNAVIYRPDGNPTWVTGTH
# Legend:
# Test in all cases: glycan array binding signal (z-score within array); higher = stronger binding
# Conditions in all cases: glycan notation: IUPAC condensed, linker removed
# [1] = molecular target: GlcNAc(b1-3)Gal(b1-4)GlcNAc(b1-3)Gal(b1-4)GlcNAc
# Procedure, shortened: (§1)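 The Consortium for Functional Glycomics database supplied 3228 glycan arrays, of which those lacking an available protein sequence were dropped. The binding signal, a within-array Z-score, was averaged across arrays of the same protein sequence and across linkers. Negative scores can be read as non-binding.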
# [2] = molecular target: GlcNAc(b1-3)Gal(b1-4)GlcNAc(b1-3)Gal(b1-4)GlcNAc(b1-2)Man(a1-3)[GlcNAc(b1-3)Gal(b1-4)GlcNAc(b1-3)Gal(b1-4)GlcNAc(b1-2)Man(a1-6)]Man(b1-4)GlcNAc(b1-4)[Fuc(a1-6)]GlcNAc
# Procedure, shortened: as §1
# [3] = molecular target: GlcNAc(b1-3)Gal(b1-4)GlcNAc(b1-3)Gal(b1-4)GlcNAc(b1-3)Gal(b1-4)GlcNAc(b1-3)Gal(b1-4)GlcNAc(b1-2)Man(a1-3)[GlcNAc(b1-3)Gal(b1-4)GlcNAc(b1-3)Gal(b1-4)GlcNAc(b1-3)Gal(b1-4)GlcNAc(b1-3)Gal(b1-4)GlcNAc(b1-2)Man(a1-6)]Man(b1-4)GlcNAc(b1-4)[Fuc(a1-6)]GlcNAc
# Procedure, shortened: as §1
# [4] = molecular target: GlcNAc(b1-3)Gal(b1-4)GlcNAc(b1-3)Gal(b1-4)GlcNAc(b1-3)Gal(b1-4)GlcNAc(b1-3)Gal(b1-4)GlcNAc(b1-2)[GlcNAc(b1-3)Gal(b1-4)GlcNAc(b1-3)Gal(b1-4)GlcNAc(b1-3)Gal(b1-4)GlcNAc(b1-3)Gal(b1-4)GlcNAc(b1-6)]Man(a1-6)[GlcNAc(b1-3)Gal(b1-4)GlcNAc(b1-3)Gal(b1-4)GlcNAc(b1-3)Gal(b1-4)GlcNAc(b1-3)Gal(b1-4)GlcNAc(b1-2)Man(a1-3)]Man(b1-4)GlcNAc(b1-4)[Fuc(a1-6)]GlcNAc
# Procedure, shortened: as §1
# [5] = molecular target: GlcNAc(b1-3)Gal(b1-4)GlcNAc(b1-3)Gal(b1-4)GlcNAc(b1-3)GalNAc
# Procedure, shortened: as §1
# [6] = molecular target: GlcNAc(b1-3)Gal(b1-4)GlcNAc(b1-6)[Gal(b1-3)]GalNAc
# Procedure, shortened: as §1
# GlcNAc(b1-3)Man = molecular target: GlcNAc(b1-3)Man
# Procedure, shortened: as §1
# [7] = molecular target: GlcNAc(b1-4)GlcNAc(b1-4)GlcNAc(b1-4)GlcNAc(b1-4)GlcNAc
# Procedure, shortened: as §1
# [8] = molecular target: Man(a1-2)Man(a1-6)[Man(a1-3)]Man(a1-6)[Man(a1-2)Man(a1-2)Man(a1-3)]Man(b1-4)GlcNAc(b1-4)GlcNAc
# Procedure, shortened: as §1
# MurNAc(b1-4)GlcNAc = molecular target: MurNAc(b1-4)GlcNAc
# Procedure, shortened: as §1
# [9] = molecular target: Neu5Ac(a2-3)Gal(b1-3)GalNAc(b1-4)[Neu5Ac(a2-8)Neu5Ac(a2-3)]Gal(b1-4)Glc
# Procedure, shortened: as §1
# [10] = molecular target: Neu5Ac(a2-3)Gal(b1-3)GlcNAc(b1-2)Man(a1-3)[Neu5Ac(a2-3)Gal(b1-3)GlcNAc(b1-2)Man(a1-6)]Man(b1-4)GlcNAc(b1-4)GlcNAc
# Procedure, shortened: as §1
# [11] = molecular target: Neu5Ac(a2-3)Gal(b1-3)GlcNAc(b1-6)GalNAc
# Procedure, shortened: as §1
# [12] = molecular target: Neu5Ac(a2-3)Gal(b1-4)GlcNAc(b1-3)Gal(b1-3)GlcNAc
# Procedure, shortened: as §1
# [13] = molecular target: Neu5Ac(a2-3)Gal(b1-4)[Fuc(a1-3)]GlcNAc(b1-3)GalNAc
# Procedure, shortened: as §1
# [14] = molecular target: Neu5Ac(a2-3)[GalNAc(b1-4)]Gal(b1-4)Glc
# Procedure, shortened: as §1
# [15] = molecular target: Neu5Ac(a2-6)Gal(b1-4)GlcNAc(b1-2)Man(a1-3)[Gal(b1-4)GlcNAc(b1-2)Man(a1-6)]Man(b1-4)GlcNAc(b1-4)GlcNAc
# Procedure, shortened: as §1
# [16] = molecular target: Neu5Ac(a2-6)Gal(b1-4)GlcNAc(b1-2)Man(a1-3)[Neu5Ac(a2-6)Gal(b1-4)GlcNAc(b1-2)Man(a1-6)]Man(b1-4)GlcNAc(b1-4)[Fuc(a1-6)]GlcNAc
# Procedure, shortened: as §1
# [17] = molecular target: Neu5Ac(a2-6)Gal(b1-4)GlcNAc(b1-2)Man(a1-6)Man(b1-4)GlcNAc(b1-4)GlcNAc
# Procedure, shortened: as §1
# [18] = molecular target: Neu5Ac(a2-6)Gal(b1-4)GlcNAc(b1-3)Gal(b1-3)GlcNAc
# Procedure, shortened: as §1
# [19] = molecular target: Neu5Ac(a2-6)Gal(b1-4)GlcNAc(b1-3)Gal(b1-4)GlcNAc(b1-3)Gal(b1-4)GlcNAc(b1-2)Man(a1-3)[Neu5Ac(a2-6)Gal(b1-4)GlcNAc(b1-3)Gal(b1-4)GlcNAc(b1-3)Gal(b1-4)GlcNAc(b1-2)Man(a1-6)]GalNAc
# Procedure, shortened: as §1
# [20] = molecular target: Neu5Ac(a2-6)Gal(b1-4)GlcNAc(b1-3)Gal(b1-4)GlcNAc(b1-3)GalNAc
# Procedure, shortened: as §1
# [21] = molecular target: Neu5Ac(a2-6)Gal(b1-4)GlcNAc(b1-3)Gal(b1-4)GlcNAc(b1-3)[Neu5Ac(a2-6)Gal(b1-4)GlcNAc(b1-3)Gal(b1-4)GlcNAc(b1-6)]GalNAc
# Procedure, shortened: as §1
# [22] = molecular target: Neu5Ac(a2-8)Neu5Ac(a2-3)Gal(b1-3)GalNAc(b1-4)[Neu5Ac(a2-8)Neu5Ac(a2-3)]Gal(b1-4)Glc
# Procedure, shortened: as §1
# [23] = molecular target: Neu5Ac(a2-8)Neu5Ac(a2-3)[Gal(b1-3)GalNAc(b1-4)]Gal(b1-4)Glc
# Procedure, shortened: as §1
# [24] = molecular target: Neu5Ac9Ac(a2-6)Gal(b1-4)GlcNAc
# Procedure, shortened: as §1
# [25] = molecular target: Neu5Gc(a2-6)Gal(b1-4)GlcNAc
# Procedure, shortened: as §1
# [26] = molecular target: Neu5Gc(a2-8)Neu5Ac(a2-3)Gal(b1-4)GlcNAc
# Procedure, shortened: as §1
binder,measurement,setting,value
B1,glycan array binding signal (z-score),[1],-0.689
same,glycan array binding signal (z-score),[2],2.11
same,glycan array binding signal (z-score),[3],2.07
same,glycan array binding signal (z-score),[4],1.82
same,glycan array binding signal (z-score),[5],0.18
same,glycan array binding signal (z-score),[6],-0.319
same,glycan array binding signal (z-score),GlcNAc(b1-3)Man,1.02
same,glycan array binding signal (z-score),[7],0.068
same,glycan array binding signal (z-score),[8],0.31
same,glycan array binding signal (z-score),MurNAc(b1-4)GlcNAc,-0.798
same,glycan array binding signal (z-score),[9],-0.752
same,glycan array binding signal (z-score),[10],-0.65
same,glycan array binding signal (z-score),[11],0.849
same,glycan array binding signal (z-score),[12],0.273
same,glycan array binding signal (z-score),[13],1.8
same,glycan array binding signal (z-score),[14],0.446
same,glycan array binding signal (z-score),[15],-0.376
same,glycan array binding signal (z-score),[16],2.31
same,glycan array binding signal (z-score),[17],0.4
same,glycan array binding signal (z-score),[18],-0.33
same,glycan array binding signal (z-score),[19],2.47
same,glycan array binding signal (z-score),[20],0.214
same,glycan array binding signal (z-score),[21],0.568
same,glycan array binding signal (z-score),[22],1.98
same,glycan array binding signal (z-score),[23],0.321
same,glycan array binding signal (z-score),[24],0.62
same,glycan array binding signal (z-score),[25],-0.005
same,glycan array binding signal (z-score),[26],-0.504
